The structures appear in SMILES notation. Activity calls are given as the source filed them. The calls were made as follows: active = hit-call score of the fitted dose curve at least 0.9, where 1 is the maximum; inactive = score below 0.9.

X-box-binding protein 1 (Homo sapiens), sequence (P17861 whole entry, looked up): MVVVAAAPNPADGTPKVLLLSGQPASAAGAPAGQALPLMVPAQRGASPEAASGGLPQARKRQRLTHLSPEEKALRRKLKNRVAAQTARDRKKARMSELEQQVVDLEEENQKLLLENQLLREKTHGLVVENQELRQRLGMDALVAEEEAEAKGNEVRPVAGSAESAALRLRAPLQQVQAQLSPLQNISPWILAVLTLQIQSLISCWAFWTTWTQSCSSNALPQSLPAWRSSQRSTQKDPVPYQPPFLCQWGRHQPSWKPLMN

The target of this test is X-box-binding protein 1 (Homo sapiens) (UniProt P17861). Description: ATG_Xbp1_CIS: Attagene CIS-FACTORIAL HepG2 Assay for human X-box Binding Protein 1 (XBP1) (AID 2282972). To be noted: HepG2 XBP1 cis-element reporter, Attagene multiplex; actives raise or lower the signal. Summed up:
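Multiplexed cis-reporter readout in transfected HepG2 liver cells. Exposure lasted 24 hours. Activity in either direction was fitted against DMSO as negative control and baseline.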
For the compound `Cc1cc(C)cc(C)c1`, the call was inactive.

Broadly, the AC50 is the concentration at which the activity in the assay is half-maximal. As for `CC(C)N(C(=O)CCl)c1ccccc1`, the half-maximal activity concentration (AC50) is 47.9 µM (active).

Turning to `BrCC(Br)c1ccccc1` (centres undefined), the call was inactive.

Consider `CCOC(=O)CCN(SN(C)C(=O)Oc1cccc2c1OC(C)(C)C2)C(C)C`, for which the compound was classed as inactive.

For the compound `CCCCOC(=O)COC(=O)c1ccccc1C(=O)OCCCC`, the call was inactive.

For the compound `Clc1cccc(Cl)c1Cl`, the compound was classed as inactive.

`CC(C)[N+](=O)[O-]`: the call was inactive.

For `Cc1cc(SCc2sc(-c3ccc(C(F)(F)F)c(F)c3)nc2C)ccc1OCC(=O)O`, the AC50 was 25.2 µM (active).

`O=C(CBr)c1ccc(O)cc1`: the result was inactive.

For `CCOP(=S)(OCC)O/N=C(\C#N)c1ccccc1`, the compound was called inactive.

For `CCN(CC)C(=O)C(Cl)=C(C)OP(=O)(OC)OC`, the compound was classed as inactive.

In the case of `O=C(O)CC(O)(CC(=O)O)C(=O)O`, the compound was called inactive.

On to `ClCc1ccccc1Cl`, for which the half-maximal activity concentration (AC50) was 100 µM (active).

As to `CCCCCCCCBr`, the result was inactive.

Take `N#Cc1ccccc1Cl`: the call was inactive.

For the compound `O=C1C=CC(=O)c2ccccc21`, the compound was called inactive.

Take `COc1nn(C(=O)NS(=O)(=O)c2ccccc2OC(F)(F)F)c(=O)n1C`: the outcome was inactive.

As to `N#Cc1ccc(Cl)cc1`, the compound was classed as inactive.

As to `NNCCO`, the outcome was inactive.

With `O=[N+]([O-])c1ccc(Cl)c([N+](=O)[O-])c1`, the outcome was inactive.

As to `C=CC(Cl)CCl` (centres undefined), the outcome was inactive.

On to `O=C(O)COc1cc(Cl)c(Cl)cc1Cl`, for which the call was inactive.

`C[C@H]1C(=O)O[C@@H]2CCN3CC=C(COC(=O)[C@](C)(O)[C@]1(C)O)[C@H]23`: the outcome was inactive.

`CN(C)[C@@H]1C(=O)C(C(N)=O)=C(O)[C@@]2(O)C(=O)C3=C(O)c4c(O)ccc(Cl)c4[C@@](C)(O)[C@H]3C[C@@H]12`: the compound was classed as inactive.

Regarding `CN(N=O)C(N)=O`, the result was inactive.

For `OC[C@@H](O)[C@H]1O[C@@H]2O[C@H](C(Cl)(Cl)Cl)O[C@@H]2[C@H]1O`, the compound was classed as inactive.

With `OCCCCO`, the compound was classed as inactive.

Take `CCCCCCCCCCCCCCC(Br)C(=O)O` (centres undefined): the AC50 was 152 µM (active).

With `OC[P+](CO)(CO)CO`, the outcome was inactive.

In the case of `C=CCOC(N)=O`, the outcome was inactive.

As to `O=CCCl`, the concentration at half-maximal activity (AC50) is 24.7 µM (active).

`N#CS`: the call was inactive.

In the case of `CCOC(=O)CC(=O)CCl`, the AC50 was 23.6 µM (active).

As for `CCC(C)(C#N)N=NC(C)(C#N)CC` (centres undefined), the compound was called inactive.

In the case of `CC(C)C(C)(N)C#N` (centres undefined), the outcome was inactive.

Consider `CCC[CH2][Sn]([CH2]CCC)([CH2]CCC)[CH2]CCC`, for which the outcome was inactive.

With `N#CCC#N`, the compound was classed as inactive.

As for `FC(F)OCC(F)(F)C(F)(F)F`, the call was inactive.

Regarding `C[As+](C)(C)CC(=O)[O-]`, the outcome was inactive.

The values are drawn from PubChem BioAssay (EPA / NIEHS).
